Sampled rows, rich in hits. Any-hit rate of the full collection: about 1.9%.
aSyn rescue = inhibitors of alpha-synuclein toxicity in yeast; Yeast expressing alpha-synuclein, growth rescue, BacTiter-Glo, 24 h; Potency, µM (titrated, usually from 46.1 µM), for inactives: at the highest dose growth rescue (activation), most hits filed as activators; 370,000 tested, 0.14% active; AID 652106; note: potency is the fitted concentration of half-maximal effect; % of control where 0% means no effect; nearly all actives have a fitted effect of over 65% in size
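Screening used galactose-induced yeast with toxic alpha-synuclein levels, exposed to compound for 24 hr at 30 deg C. Cell growth, read with BacTiter-Glo luminescence, gave the measured signal.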
TDP-43 yeast inh = inhibitors of TDP-43 toxicity in yeast | AID 652104 | 410,000 tested, 1.8% active | TDP-43 expressing yeast growth rescue, BacTiter-Glo, 24 h | Potency, µM (series often up to 46.1 µM), inactives show at the top dose growth rescue (activation), most hits filed as activators; note: potency is the fitted concentration of half-maximal effect; % of control where 0% means no effect; nearly all actives have a fitted effect of over 50% in size
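Luminescence from BacTiter-Glo reports growth of TDP-43-expressing yeast after 24 hr at 30 deg C with compound. Cells were raffinose-pregrown to mid-log, then seeded in galactose medium at OD600=0.02.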
LDHA inh = blocks human lactate dehydrogenase A | purified LDHA, NADH/diaphorase-resazurin fluorescence; stronger effect = lower value | activity change, % (values are at about 110 or 230 µM) | 480,000 tested, 0.15% active | AID 1347041; in the data active = activity change below about -30%; inconclusive = mostly about -25% to -30%;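 note: plate controls were DMSO wells for no effect and wells without enzyme for full effect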
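Remaining NADH was detected by diaphorase (0.133 mg/mL) converting 37 µM resazurin to fluorescent resorufin, read at 0 and 20 minutes. The preceding 5-minute room-temperature reaction used 2 nM LDHA, 0.2 mM sodium pyruvate and 0.06 mM NADH at pH 7.4.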
Abeta yeast res = compounds reversing amyloid beta toxicity in yeast; yeast expressing A-beta42, growth rescue, OD600, 48 h; response scale: 0% DMSO, 100% iron-clioquinol control; Potency, µM (titrated, usually from 46.1 µM), actives largely listed as activators; 410,000 tested, 0.063% active; AID 1347071; note: potency is the fitted concentration of half-maximal effect; nearly all actives have a fitted effect of over 55% in size
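Growth rescue measured by 600 nm absorbance after 48 h yeast culture at 30 C with compound. Values normalized between DMSO and an equimolar ferric chloride plus clioquinol control.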
PTHR1 agonist = PTHR1 (human) receptor agonism; Potency, µM (titrated, usually from 115 µM), for inactives: at the top dose activation, hits mostly activators; Q03431; 410,000 tested, 0.075% active; AID 743266; HEK293 GP2 PTHR1 cells, GloSensor cAMP luminescence, 1 h; note: potency is the fitted concentration of half-maximal effect; nearly all actives have a fitted effect of over 55% in size
Target sequence (Q03431 whole entry, looked up): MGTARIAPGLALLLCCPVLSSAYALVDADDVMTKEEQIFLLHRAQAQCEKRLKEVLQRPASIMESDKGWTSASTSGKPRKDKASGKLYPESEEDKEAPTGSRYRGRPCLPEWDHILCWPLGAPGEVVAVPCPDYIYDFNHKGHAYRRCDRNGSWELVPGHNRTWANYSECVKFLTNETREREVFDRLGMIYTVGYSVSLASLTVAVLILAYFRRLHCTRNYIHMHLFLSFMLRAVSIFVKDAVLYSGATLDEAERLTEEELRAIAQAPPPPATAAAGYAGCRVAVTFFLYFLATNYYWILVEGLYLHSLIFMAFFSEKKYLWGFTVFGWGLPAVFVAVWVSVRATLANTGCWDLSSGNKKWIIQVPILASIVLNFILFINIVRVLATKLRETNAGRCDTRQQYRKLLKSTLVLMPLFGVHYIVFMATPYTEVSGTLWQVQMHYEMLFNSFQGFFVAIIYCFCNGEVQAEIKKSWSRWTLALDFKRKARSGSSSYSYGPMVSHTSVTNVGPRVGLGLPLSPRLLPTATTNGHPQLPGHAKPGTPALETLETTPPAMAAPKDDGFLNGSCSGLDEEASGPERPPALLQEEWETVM
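HEK-293-derived GP2 cells expressing PTHR1 and a GloSensor cAMP reporter, 3,000/well, plated overnight, given luciferin plus IBMX (each 0.5 mM as added) for 1 h at 37 °C, then compound for 1 h at 37 °C. Luminescence was read after 15 min at room temperature.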
FUS yeast rescue = suppressors of FUS proteinopathy in yeast; S. cerevisiae FUS-expressing, growth rescue, OD600, 24 h; Potency, µM (titrated, usually from 76.6 µM), actives largely listed as activators; 390,000 tested, 0.24% active;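 note: potency is the fitted concentration of half-maximal effect; plate controls were DMSO vehicle for no effect and reference control for full effect; nearly all actives have a fitted effect of over 55% in size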
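Compound concentration series was pinned onto galactose-induced FUS-expressing yeast seeded at OD 0.005. Plates sat 24hr at 30C; absorbance at 600 nm gave growth. DMSO served as background control.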
The depositor's hits bear a star; i = inactive; ? = inconclusive; / = no result shown; [ ] = dose if it differs, or a comment. Unless noted, calls come from the whole dose curve; as a rule, active = well fitted curve in the direction sought with a large enough effect; inconclusive = small, poorly fitted or top-dose-only effect, or another doubt; inactive = no such curve, though single readings can be large; an effect the other way counts as inactive or inconclusive.

SMILES	aSyn rescue	TDP-43 yeast inh	LDHA inh	Abeta yeast res	PTHR1 agonist	FUS yeast rescue
Cc1cccc(-c2nc3ccccc3n2Cc2ccccc2)c1	/	11µM*	4	i	-24%	i
Cc1ccc(CN2C(=O)[C@@H]3Cc4c([nH]c5ccccc45)C(C)(C)N3C2=O)cc1	/	/	-2	?	-29%	i
CCOc1ccccc1NC(=O)COc1cccnc1[N+](=O)[O-]	?	?	2	i	i	i
COc1cccc(OC)c1-c1nn2c(-c3ccccc3Cl)nnc2s1	-1%	16µM*	0	i	-16%[57.5 µM]	?
Cc1ccc(NC(=S)NC(=O)C2CC2)cc1Cl	-20%	32µM*	0	?	-15%	i
COc1ccc(C(=O)NC(c2ccccc2Cl)c2cc(Cl)c3cccnc3c2O)cc1 (stereo not given)	16µM*	?	4	i	i	i
Cc1cccc(CN2C(=O)c3ccccc3S(=O)(=O)c3ccc(C(=O)N(C)Cc4ccccc4)cc32)c1	/	14%	-2	i	-3%	?
Cc1ccc(C)c(C(C)NC(=O)c2cccnc2)c1 (stereo not given)	/	/	0	/	/	/
COc1cccc(C(NC(C)=O)c2nc(-c3ccc(C)c(C)c3)cs2)c1 (stereo not given)	18µM*	0%	-3	i	-57%	i
N#Cc1cn(CCCOc2ccccc2)c2ccccc12	-5%	23%	-1	?	-12%[57.5 µM]	i
Cc1ccnc(Nc2nc(-c3ccc(F)c(C)c3)cs2)c1	/	/	-7	/	/	/
O=C(Cn1nc(N2CCN(c3ccccc3)CC2)ccc1=O)Nc1ccccc1	/	/	-18	/	/	/
COc1ccc(C(=O)Nc2cccc(-c3cn4ccsc4n3)c2)cc1OC	/	20%	-2	i	-9%	i
CC(=O)Nc1sc2c(c1-c1nc3ccccc3s1)CCSC2	/	/	5	/	/	/
O=C(O)CCc1cccc(Br)c1	/	/	-2	/	/	/
Clc1ccccc1OCCCCN1CCNCC1	0%	-10%	-41*	i	i	i
Cc1ccc(C(=O)NC(C)c2nc(-c3ccc(Cl)cc3)no2)cc1 (stereo not given)	/	/	1	/	/	/
Cc1nn(CC(=O)c2ccc(Cl)s2)c(C)c1[N+](=O)[O-]	19%	29%	3	i	i	18µM*
COc1ccc2sc(-c3ccccc3OC)c(C#CCCO)c2c1	-12%	20µM*	1	i	-31%	i
Cc1sc(-c2ccccc2)nc1-c1ccccc1	/	/	7	/	/	/
CCn1c(-n2nc(C)c(C)c2C)nc2c1c(=O)n(Cc1ccccc1)c(=O)n2C	/	/	-2	/	/	/
COc1ccc(CNC(=O)c2cc3sccc3n2C)cc1	/	35µM*	5	i	-8%	i
O=C(NCc1ccc2c(c1)CCN2C(=O)c1ccc(F)cc1)c1cc2ccccc2[nH]1	/	32µM*	2	i	-14%	i
Cc1cc(NCc2ccccn2)n2nc(C)c(-c3ccccc3Cl)c2n1	/	/	-5	/	/	/
O=C(Nc1cc(C(=O)N2CCN(c3ccccc3)CC2)ccc1Cl)c1cccs1	-7%	13µM*	-6	i	-22%	/
CCn1c(=NC(=O)CSC(C)=O)sc2cc(OC)ccc21	4%	14µM*	1	?	-43%	i
O=C(CNC(=O)c1cc(-c2cccs2)on1)NC1CC1	/	/	-2	/	/	/
O=C(COCc1cc(-c2cccs2)on1)NCc1ccccc1Cl	/	13µM*	-10	i	i	i
